Test results from the supplement of paper PMC11732987, “Enantioselective OTUD7B fragment discovery through chemoproteomics screening and high-throughput optimisation” (Communications Chemistry, 2025).

Assays:
Experiment in all cases: log2 ratio of Biotin-Ahx-Ub-VS probe labelling (fragment/DMSO); higher = less target engagement (more negative = stronger competition), active = hit call of the paper (q ≤ 0.05, log2 ratio ≤ -1)
Conditions in all cases: compound concentration: 200 uM; treatment time: 3 h
USP42 = target: T1, USP42 (UniProt Q9H9J4)
T1 sequence (whole entry): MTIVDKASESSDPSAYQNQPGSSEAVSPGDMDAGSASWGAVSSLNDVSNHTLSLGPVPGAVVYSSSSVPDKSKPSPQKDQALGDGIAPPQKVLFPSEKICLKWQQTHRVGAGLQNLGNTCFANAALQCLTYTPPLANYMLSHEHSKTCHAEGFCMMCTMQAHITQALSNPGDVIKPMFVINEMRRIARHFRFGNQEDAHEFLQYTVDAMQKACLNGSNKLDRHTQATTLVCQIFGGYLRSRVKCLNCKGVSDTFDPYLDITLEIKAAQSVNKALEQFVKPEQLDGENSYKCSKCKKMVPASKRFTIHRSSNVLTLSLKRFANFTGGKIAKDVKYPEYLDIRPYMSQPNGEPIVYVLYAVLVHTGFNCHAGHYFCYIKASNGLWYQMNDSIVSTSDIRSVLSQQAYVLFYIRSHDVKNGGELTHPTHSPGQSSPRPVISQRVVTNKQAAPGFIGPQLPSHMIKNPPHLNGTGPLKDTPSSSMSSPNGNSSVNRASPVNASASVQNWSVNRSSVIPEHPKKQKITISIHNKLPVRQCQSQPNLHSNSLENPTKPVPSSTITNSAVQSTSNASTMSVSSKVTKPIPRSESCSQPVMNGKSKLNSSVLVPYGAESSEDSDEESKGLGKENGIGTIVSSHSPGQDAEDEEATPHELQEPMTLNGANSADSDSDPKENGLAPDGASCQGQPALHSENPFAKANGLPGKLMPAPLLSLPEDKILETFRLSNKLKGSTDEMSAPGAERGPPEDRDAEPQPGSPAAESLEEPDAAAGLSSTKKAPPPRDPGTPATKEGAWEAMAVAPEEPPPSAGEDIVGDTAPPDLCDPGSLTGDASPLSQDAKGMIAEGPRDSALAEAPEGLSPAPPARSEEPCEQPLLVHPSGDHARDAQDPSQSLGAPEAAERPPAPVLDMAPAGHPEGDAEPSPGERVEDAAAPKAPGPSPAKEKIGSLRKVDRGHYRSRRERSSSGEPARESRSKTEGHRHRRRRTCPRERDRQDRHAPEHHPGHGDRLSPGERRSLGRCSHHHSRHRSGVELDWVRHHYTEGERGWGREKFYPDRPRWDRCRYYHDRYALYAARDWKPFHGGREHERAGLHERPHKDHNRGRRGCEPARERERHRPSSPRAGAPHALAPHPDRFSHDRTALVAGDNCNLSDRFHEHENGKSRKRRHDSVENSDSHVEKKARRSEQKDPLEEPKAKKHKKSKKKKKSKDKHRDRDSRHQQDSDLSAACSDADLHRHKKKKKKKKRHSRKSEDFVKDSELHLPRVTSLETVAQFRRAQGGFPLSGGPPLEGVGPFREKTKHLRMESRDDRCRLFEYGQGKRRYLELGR
Procedure, shortened: (§1)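 Global-median-normalised Spectronaut label-free quantities were compared by unpaired t-test, and values are average log2 ratios of fragment over vehicle. Only proteins with ≥2 unique peptides were used. HEK293T lysate (495 µg per sample) was treated in triplicate with fragment at 200 µM or vehicle for 3 h and then with Biotin-Ahx-Ub-VS at 0.5 µM final for 1 h. Labelled DUBs were then NeutrAvidin-enriched, digested with LysC and trypsin, and run by diaPASEF LC-MS/MS.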

USP46 = USP46 (UniProt P62068)
Sequence of USP46 (P62068 whole entry): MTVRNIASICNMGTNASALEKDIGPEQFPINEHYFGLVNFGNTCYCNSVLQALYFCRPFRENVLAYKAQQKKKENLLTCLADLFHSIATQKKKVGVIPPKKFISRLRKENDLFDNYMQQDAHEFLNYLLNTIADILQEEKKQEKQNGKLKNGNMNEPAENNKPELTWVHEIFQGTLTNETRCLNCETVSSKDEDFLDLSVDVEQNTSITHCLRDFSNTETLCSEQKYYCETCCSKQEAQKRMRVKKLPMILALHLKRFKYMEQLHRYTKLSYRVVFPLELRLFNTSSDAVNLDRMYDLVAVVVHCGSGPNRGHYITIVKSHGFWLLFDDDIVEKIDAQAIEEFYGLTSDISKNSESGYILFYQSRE
Procedure, shortened: as §1

USP47 = target: T2, USP47 (UniProt Q96K76)
T2 sequence (whole entry): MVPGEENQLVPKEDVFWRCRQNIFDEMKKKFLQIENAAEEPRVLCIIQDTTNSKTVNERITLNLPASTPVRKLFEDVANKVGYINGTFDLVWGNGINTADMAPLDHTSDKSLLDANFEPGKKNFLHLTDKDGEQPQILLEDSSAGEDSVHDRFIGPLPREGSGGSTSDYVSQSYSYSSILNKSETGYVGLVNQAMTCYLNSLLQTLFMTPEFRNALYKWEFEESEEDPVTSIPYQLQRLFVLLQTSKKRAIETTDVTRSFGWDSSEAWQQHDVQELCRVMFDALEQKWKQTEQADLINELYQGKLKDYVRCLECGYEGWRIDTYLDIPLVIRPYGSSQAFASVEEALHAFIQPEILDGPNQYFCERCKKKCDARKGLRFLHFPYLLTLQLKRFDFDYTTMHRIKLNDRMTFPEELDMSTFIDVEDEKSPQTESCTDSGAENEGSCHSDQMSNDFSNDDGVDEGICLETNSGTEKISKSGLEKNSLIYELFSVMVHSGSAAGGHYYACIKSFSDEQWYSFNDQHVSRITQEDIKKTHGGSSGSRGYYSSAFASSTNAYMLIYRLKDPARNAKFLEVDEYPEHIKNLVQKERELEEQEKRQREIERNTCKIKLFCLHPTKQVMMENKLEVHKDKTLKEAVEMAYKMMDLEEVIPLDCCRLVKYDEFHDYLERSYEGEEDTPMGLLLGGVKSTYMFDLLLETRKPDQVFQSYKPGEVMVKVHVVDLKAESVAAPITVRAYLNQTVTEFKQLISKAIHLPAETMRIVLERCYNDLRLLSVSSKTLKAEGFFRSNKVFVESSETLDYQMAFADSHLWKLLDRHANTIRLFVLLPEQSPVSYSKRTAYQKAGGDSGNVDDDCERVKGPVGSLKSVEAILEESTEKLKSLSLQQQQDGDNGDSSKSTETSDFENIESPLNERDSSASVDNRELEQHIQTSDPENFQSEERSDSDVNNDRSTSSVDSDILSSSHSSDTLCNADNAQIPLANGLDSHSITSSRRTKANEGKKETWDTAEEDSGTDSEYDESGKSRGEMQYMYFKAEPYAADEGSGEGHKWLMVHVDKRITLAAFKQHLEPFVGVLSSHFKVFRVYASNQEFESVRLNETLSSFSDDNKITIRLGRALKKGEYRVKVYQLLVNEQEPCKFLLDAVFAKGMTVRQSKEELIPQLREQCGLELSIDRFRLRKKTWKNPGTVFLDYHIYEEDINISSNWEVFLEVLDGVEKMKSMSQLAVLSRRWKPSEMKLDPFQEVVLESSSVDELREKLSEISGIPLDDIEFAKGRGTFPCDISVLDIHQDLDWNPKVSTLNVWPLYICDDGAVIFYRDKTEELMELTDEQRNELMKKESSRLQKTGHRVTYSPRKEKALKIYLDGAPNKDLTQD
Procedure, shortened: as §1

USP48 = target: T3, USP48 (UniProt Q86UV5)
T3 sequence (whole entry): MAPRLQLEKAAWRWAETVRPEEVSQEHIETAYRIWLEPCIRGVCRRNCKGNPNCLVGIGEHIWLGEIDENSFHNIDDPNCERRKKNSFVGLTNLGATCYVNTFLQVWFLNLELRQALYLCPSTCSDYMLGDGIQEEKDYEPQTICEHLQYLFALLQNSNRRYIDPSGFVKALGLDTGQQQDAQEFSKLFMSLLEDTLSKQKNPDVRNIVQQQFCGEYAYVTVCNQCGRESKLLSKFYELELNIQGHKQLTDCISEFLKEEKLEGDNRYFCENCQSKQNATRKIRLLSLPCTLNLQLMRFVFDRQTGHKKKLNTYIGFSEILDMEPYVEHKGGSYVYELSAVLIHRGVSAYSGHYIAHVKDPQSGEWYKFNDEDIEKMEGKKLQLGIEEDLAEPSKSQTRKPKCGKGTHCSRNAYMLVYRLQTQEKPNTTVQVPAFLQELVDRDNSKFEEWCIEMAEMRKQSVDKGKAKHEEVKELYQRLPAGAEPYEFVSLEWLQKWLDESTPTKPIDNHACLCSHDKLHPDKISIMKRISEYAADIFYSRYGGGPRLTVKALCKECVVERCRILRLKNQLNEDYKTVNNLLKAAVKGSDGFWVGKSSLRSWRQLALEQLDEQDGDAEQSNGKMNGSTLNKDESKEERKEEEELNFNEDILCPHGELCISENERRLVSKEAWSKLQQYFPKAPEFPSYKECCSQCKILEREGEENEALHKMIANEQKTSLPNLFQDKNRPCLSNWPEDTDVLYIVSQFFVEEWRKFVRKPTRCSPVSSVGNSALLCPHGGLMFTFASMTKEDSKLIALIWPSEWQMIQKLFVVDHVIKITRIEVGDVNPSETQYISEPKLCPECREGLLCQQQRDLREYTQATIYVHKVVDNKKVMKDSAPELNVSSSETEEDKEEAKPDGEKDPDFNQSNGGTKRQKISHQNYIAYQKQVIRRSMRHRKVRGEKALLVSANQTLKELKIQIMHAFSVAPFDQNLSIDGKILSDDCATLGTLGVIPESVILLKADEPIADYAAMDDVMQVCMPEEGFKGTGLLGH
Procedure, shortened: as §1

USP5 = target: T4, USP5 (UniProt P45974)
T4 sequence (whole entry): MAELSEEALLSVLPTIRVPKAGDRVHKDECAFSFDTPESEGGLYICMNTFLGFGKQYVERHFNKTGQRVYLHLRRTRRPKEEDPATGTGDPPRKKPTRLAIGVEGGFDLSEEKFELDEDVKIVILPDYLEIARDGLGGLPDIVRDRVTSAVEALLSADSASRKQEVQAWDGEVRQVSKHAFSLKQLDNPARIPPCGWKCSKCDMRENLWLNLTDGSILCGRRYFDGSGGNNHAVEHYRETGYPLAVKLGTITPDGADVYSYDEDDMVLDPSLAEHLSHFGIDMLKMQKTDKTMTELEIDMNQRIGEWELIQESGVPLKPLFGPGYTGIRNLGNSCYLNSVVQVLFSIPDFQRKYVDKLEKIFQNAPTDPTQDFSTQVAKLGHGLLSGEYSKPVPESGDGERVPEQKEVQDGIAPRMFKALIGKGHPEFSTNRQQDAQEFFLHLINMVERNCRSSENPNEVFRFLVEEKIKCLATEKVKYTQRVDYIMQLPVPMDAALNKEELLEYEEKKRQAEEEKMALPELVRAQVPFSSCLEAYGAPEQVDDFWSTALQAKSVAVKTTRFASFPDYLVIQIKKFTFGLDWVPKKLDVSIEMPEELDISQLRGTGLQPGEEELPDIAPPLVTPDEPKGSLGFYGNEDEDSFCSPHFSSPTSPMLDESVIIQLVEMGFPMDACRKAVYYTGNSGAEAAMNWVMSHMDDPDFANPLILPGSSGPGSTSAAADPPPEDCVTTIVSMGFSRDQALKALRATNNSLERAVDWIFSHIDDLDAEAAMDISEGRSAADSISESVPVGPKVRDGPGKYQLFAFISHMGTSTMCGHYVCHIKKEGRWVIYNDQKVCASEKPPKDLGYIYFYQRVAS
Procedure, shortened: as §1

USP54 = USP54 (UniProt Q70EL1)
Sequence of USP54 (Q70EL1 whole entry): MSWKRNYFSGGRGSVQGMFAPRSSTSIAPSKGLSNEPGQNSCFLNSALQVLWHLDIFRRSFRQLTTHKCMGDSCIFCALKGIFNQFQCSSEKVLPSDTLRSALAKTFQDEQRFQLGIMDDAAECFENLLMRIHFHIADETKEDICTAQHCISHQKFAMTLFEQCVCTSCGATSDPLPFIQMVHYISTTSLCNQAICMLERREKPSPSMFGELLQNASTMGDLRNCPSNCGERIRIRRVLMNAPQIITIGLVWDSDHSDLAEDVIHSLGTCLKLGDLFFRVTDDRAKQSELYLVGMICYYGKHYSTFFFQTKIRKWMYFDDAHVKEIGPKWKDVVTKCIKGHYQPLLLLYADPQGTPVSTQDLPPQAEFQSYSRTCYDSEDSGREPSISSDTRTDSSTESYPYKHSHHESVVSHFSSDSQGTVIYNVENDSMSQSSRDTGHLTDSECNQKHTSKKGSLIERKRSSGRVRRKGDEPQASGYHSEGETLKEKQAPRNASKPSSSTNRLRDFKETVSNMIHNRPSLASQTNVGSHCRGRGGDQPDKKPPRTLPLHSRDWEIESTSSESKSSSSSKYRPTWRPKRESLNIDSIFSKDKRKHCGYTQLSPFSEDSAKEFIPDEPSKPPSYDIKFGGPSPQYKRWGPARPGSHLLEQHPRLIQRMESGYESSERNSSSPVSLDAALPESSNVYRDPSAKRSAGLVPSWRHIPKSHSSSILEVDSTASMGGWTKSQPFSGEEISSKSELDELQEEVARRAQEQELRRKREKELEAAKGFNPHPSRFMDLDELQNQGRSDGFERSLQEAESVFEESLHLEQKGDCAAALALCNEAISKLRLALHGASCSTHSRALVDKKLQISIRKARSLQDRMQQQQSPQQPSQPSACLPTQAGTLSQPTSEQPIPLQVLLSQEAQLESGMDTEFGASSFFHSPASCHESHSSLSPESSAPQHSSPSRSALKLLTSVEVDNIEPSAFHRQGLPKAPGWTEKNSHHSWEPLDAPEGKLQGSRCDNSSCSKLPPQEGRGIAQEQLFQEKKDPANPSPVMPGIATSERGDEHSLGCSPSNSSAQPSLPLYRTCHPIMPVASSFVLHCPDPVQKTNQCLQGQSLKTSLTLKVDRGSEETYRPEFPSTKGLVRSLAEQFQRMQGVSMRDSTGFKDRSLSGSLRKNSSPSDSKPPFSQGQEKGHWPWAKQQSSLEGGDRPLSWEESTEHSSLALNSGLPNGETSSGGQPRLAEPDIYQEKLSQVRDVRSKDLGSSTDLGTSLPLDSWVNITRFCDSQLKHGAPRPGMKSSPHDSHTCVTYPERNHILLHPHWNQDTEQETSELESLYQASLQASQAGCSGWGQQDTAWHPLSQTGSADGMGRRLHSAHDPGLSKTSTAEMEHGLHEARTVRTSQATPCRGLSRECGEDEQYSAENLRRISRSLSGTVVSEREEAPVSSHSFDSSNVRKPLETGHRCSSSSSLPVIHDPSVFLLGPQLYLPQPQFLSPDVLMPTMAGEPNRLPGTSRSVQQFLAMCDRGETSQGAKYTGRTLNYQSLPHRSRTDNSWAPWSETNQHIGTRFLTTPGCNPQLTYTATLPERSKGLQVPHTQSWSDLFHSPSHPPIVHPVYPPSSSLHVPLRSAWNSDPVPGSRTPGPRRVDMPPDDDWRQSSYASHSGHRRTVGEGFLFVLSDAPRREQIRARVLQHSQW
Procedure, shortened: as §1

USP7 = USP7 (UniProt Q93009)
Sequence of USP7 (Q93009 whole entry, looked up): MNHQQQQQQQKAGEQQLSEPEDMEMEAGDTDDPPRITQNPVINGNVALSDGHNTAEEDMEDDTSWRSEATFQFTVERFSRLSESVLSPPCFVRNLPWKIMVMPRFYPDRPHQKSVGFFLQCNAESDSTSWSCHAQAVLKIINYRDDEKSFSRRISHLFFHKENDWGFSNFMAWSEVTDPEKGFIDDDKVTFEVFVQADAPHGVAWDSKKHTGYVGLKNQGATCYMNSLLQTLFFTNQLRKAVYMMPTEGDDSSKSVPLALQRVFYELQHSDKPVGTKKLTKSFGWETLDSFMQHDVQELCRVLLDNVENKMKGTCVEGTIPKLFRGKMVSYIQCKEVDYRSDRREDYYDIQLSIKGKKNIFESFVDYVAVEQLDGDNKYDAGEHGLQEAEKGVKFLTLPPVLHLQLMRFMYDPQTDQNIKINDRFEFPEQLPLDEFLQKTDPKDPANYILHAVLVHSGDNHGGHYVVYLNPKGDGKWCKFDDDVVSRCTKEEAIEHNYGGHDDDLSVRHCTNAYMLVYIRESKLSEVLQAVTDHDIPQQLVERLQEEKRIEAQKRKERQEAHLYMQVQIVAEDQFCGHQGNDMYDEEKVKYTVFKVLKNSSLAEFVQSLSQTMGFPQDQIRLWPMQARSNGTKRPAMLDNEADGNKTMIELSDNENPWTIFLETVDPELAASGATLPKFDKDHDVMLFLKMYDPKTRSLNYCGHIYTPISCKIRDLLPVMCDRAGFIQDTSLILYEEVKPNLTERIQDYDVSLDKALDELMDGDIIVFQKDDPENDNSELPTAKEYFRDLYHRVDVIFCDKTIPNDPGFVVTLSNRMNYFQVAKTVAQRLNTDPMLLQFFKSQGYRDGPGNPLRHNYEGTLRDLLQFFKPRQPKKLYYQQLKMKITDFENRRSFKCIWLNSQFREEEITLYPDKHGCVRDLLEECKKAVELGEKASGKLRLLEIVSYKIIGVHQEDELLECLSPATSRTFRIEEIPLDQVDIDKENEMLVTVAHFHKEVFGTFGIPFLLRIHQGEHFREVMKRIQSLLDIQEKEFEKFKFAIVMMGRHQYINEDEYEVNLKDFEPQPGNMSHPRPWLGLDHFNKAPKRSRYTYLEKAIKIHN
Procedure, shortened: as §1

USP8 = target: T5, USP8 (UniProt P40818)
T5 sequence (whole entry): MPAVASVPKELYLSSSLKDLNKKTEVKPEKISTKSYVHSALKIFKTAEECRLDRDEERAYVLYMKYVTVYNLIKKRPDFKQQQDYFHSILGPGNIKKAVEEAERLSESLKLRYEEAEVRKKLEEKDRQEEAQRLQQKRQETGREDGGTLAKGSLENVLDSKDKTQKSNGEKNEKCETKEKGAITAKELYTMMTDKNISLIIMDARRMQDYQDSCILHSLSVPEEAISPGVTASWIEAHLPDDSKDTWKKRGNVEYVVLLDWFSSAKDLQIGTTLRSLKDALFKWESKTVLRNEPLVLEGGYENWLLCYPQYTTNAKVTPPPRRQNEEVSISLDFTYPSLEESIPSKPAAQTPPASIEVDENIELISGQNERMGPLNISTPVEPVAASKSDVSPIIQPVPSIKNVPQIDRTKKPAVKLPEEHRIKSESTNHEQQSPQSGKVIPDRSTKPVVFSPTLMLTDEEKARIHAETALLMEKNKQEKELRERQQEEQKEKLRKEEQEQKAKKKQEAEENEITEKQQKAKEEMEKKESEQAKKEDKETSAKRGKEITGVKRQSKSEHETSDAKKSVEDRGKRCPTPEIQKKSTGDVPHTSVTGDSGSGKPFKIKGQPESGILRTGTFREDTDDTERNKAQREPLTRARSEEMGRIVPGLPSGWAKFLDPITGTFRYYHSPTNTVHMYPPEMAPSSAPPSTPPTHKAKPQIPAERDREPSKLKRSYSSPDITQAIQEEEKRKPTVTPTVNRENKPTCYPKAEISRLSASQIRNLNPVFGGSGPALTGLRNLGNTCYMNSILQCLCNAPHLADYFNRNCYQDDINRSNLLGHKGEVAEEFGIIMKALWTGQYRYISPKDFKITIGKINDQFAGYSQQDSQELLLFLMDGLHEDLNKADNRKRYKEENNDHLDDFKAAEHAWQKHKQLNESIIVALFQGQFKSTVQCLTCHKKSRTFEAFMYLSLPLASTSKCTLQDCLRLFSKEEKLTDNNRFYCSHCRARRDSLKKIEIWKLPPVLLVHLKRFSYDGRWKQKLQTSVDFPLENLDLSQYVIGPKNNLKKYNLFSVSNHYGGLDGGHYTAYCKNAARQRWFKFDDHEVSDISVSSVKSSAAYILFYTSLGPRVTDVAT
Procedure, shortened: as §1

USP9X = USP9X (UniProt Q93008)
Procedure, shortened: as §1

UniProt O00487 = target: UniProt O00487
Sequence of UniProt O00487 (O00487 whole entry): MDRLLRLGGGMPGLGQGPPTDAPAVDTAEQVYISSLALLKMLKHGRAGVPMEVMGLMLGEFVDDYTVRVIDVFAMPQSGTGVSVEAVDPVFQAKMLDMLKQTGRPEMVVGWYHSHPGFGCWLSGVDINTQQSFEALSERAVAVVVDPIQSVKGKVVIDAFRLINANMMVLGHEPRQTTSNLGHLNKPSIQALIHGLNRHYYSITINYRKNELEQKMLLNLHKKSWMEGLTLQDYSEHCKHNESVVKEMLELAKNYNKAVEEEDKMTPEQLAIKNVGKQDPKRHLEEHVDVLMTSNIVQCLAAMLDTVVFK
Procedure, shortened: as §1

Measured: log2 ratio of Biotin-Ahx-Ub-VS probe labelling

COc1ccccc1C(C)NC(=O)CCl (stereo not given)
inactive: USP42 -0.0523 | USP46 -0.0541 | USP47 -0.334 | USP48 -0.321 | USP5 -0.208 | USP54 0.256 | USP7 -0.235 | USP8 -0.576 | USP9X -0.174 | UniProt O00487 0.0235

CCN(C(=O)CCl)C1CCCCC1
inactive: USP42 0.177 | USP46 -0.202 | USP47 -0.157 | USP48 -0.238 | USP5 0.443 | USP54 0.0425 | USP7 -0.372 | USP8 0.0715 | USP9X -0.0791 | UniProt O00487 0.0502
